37 molecules from PMC5540273 (PLoS ONE, 2017) can be followed below.
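Also: KINOMEscan kinase panel screen.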

For one test, the system named is AURKB. The settings on record: concentration: 1 μM,replicates: in singlicate; n = 1.
In the case of `OCCn1cc(-c2cnc3nnn(Cc4ccc5ncccc5c4)c3n2)cn1`, the “%Inh” value stood at 0%.

Regarding `CCN1CCN(CCCC(=O)Nc2n[nH]c3nc(-c4ccc(O)cc4)c(Br)cc23)CC1` [SB-731579], the “%Inh” value stood at 5%.

On to `C[C@@H]1CNc2c(sc3ccc4nc(-c5ccncc5)ccc4c23)C(=O)N1`, for which the “%Inh” value amounted to 17%.

On to `COc1cccc(CNC(=O)NC2CCN(c3ccnc(Nc4cc(OC)c(OC)c(OC)c4)n3)C2)c1` (centres unmarked) [GSK1379765], for which the “%Inh” value was determined as 91.4%.

`CCn1c(-c2nonc2N)nc2cncc(CNC3CCNCC3)c21.Cl` [SB-747651]: the “%Inh” value is 23%.

For the molecule `O=C(NCC1CC1)c1ccc(-c2cc(C(=O)NC3CC3)ccc2F)cc1` [GW810445], the “%Inh” value is 4%.

Take `COc1cccc(OC)c1C(=O)Nc1cccc(-c2nn3ccccc3c2-c2ccnc(Nc3cccc(F)c3)n2)c1` [GSK361065]: the “%Inh” value was found to be 0%.

On to `Cn1cc(-c2cccc3c(N)c(C(N)=O)nnc23)cn1`, for which the “%Inh” value was determined as 27%.

`CC(C)S(=O)(=O)N1CCN(Cc2ccc3c(c2)nc(NC(=O)c2ccsc2)n3C[C@H](O)c2ccccc2)CC1` [GW635815]: the “%Inh” value is on record as 0%.

Turning to `Cc1ccc(CC(=O)N2CCc3cc(-c4cn(C)c5ncnc(N)c45)ccc32)cc1` [GSK2634758], the “%Inh” value amounted to 96.1%.

Consider `CCn1c(-c2nonc2N)nc2cncc(Br)c21` [SB-738004], for which the “%Inh” value is 17%.

On to `O=C(Nc1ccccc1)c1cccc(Oc2ccc3nccn3n2)c1`, for which the “%Inh” value was determined as 4%.

With `COC(=O)Nc1nc2cc(Oc3ccc(NC(=O)Nc4cc(C(F)(F)F)ccc4Cl)cc3)ccc2[nH]1.Cl` [GW697465], the “%Inh” value was found to be 86%.

With `O=C1NCCc2[nH]c(-c3ccncc3)cc21`, the “%Inh” value is listed as 0%.

As to `CNC(=O)c1ccccc1Nc1nc(Nc2cccc(CS(C)(=O)=O)c2)ncc1C.O=CO` [GSK1520489], the “%Inh” value was found to be 99.9%.

For `O=C(Nc1cccc(Oc2ccc3nccn3n2)c1)Nc1cccc(C(F)(F)F)c1`, the “%Inh” value was found to be 0%.

`COc1ccc(Nc2nccc(N3CCC(NC(=O)c4cccc(C#N)c4)C3)n2)cc1` (centres unmarked) [GSK1379730]: the “%Inh” value is on record as 0%.

Take `COc1cc2nccc(Nc3ccc(Oc4ccccc4)cc3)c2cc1OC.Cl` [GI261656]: the “%Inh” value is listed as 17%.

Regarding `C[C@@H](Oc1cc(-n2cnc3ccc(-c4ccncc4)cc32)sc1C(N)=O)c1ccccc1Cl` [GSK483724], the “%Inh” value was found to be 19%.

Regarding `CC(=O)Nc1ccc(-c2cc3ncnc(SCC(=O)O)c3s2)cc1`, the “%Inh” value is given as 97.1%.

Consider `NC(=O)c1ccc(-c2cc3ncnc(SCC(=O)O)c3s2)cc1`, for which the “%Inh” value was 80%.

Consider `COc1cc(Nc2nccc(N3CCC(NC(=O)c4cccc(C#N)c4)C3)n2)cc(OC)c1OC` (centres unmarked) [GSK1379751], for which the “%Inh” value turned out to be 36%.

Turning to `Cn1ccc2ncnc(Oc3ccc(NC(=O)Nc4cc(C(C)(C)C)on4)c(Cl)c3)c21`, the “%Inh” value turned out to be 88%.

Regarding `Cn1ccc2ncnc(Oc3ccc(NC(=O)Nc4cccc(C(F)(F)F)c4)c(F)c3)c21`, the “%Inh” value came to 88%.

`CC(=O)Nc1nc2cnc(Nc3cc(NC(=O)c4cccc(CC(C)(C)C#N)c4)ccc3C)nc2s1`: the “%Inh” value came to 3%.

Regarding `c1ccc(Oc2ccc(Nc3ccnc4ccc(-c5ccccn5)cc34)cc2)cc1` [GW407034], the “%Inh” value was 19%.

Turning to `COC(=O)c1cccc(NC(=O)NC2CCN(c3ccnc(Nc4cc(OC)c(OC)c(OC)c4)n3)C2)c1` (centres unmarked) [GSK1379767], the “%Inh” value came out at 39%.

In the case of `Cc1cccc(-c2nc(Nc3ccncc3)c3sccc3n2)n1` [GW869641], the “%Inh” value was determined as 43%.

For the molecule `CC(=O)c1c(-c2ccncc2)[nH]c(-c2ccncc2)c1C` [GW493036], the “%Inh” value came out at 16%.

On to `Cc1nnc(-c2ccc3occ(-c4ccc(S(C)=O)cc4)c3n2)o1` (centres unmarked), for which the “%Inh” value is 0%.

Take `Cc1ccc2c(-c3ccnc(Nc4ccc(C(F)(F)F)cc4)n3)cnn2n1` [GW819776]: the “%Inh” value worked out at 32%.

Consider `Cn1ccc2ncnc(Oc3ccc(NC(=O)Nc4cncc(C(F)(F)F)c4)c(Cl)c3)c21`, for which the “%Inh” value amounted to 25%.

In the case of `Cl.Nc1n[nH]c2cc(-c3ccccn3)ccc12` [GSK2189892], the “%Inh” value came out at 8%.

Consider `C[C@@H](Oc1cc(-n2cnc3cc(-c4cnn(C)c4)ccc32)sc1C(N)=O)c1ccccc1Cl` [GSK580432], for which the “%Inh” value stood at 90.6%.

As to `CN1CCN(CCCNc2nccc(-c3c(-c4ccc(F)cc4)nn4cc(C(N)=O)ccc34)n2)CC1` [GW622475], the “%Inh” value is 5%.

Turning to `O=C(Nc1n[nH]c2cc(-c3ccco3)ccc12)C1CC1` [SB-737447], the “%Inh” value is 12%.

On to `NC(=O)Nc1sc(-c2ccc(F)cc2)cc1C(N)=O` [GW789449], for which the “%Inh” value is reported as 83%.

Another test has as its system AURKC. The settings on record: concentration: 1 μM,replicates: in singlicate; n = 1.
With `OCCn1cc(-c2cnc3nnn(Cc4ccc5ncccc5c4)c3n2)cn1`, the “%Inh” value came out at 0%.

As to `CCN1CCN(CCCC(=O)Nc2n[nH]c3nc(-c4ccc(O)cc4)c(Br)cc23)CC1` [SB-731579], the “%Inh” value stood at 0%.

Consider `C[C@@H]1CNc2c(sc3ccc4nc(-c5ccncc5)ccc4c23)C(=O)N1`, for which the “%Inh” value is reported as 9%.

Consider `COc1cccc(CNC(=O)NC2CCN(c3ccnc(Nc4cc(OC)c(OC)c(OC)c4)n3)C2)c1` (centres unmarked) [GSK1379765], for which the “%Inh” value stood at 79%.

On to `CCn1c(-c2nonc2N)nc2cncc(CNC3CCNCC3)c21.Cl` [SB-747651], for which the “%Inh” value was determined as 0%.

Regarding `O=C(NCC1CC1)c1ccc(-c2cc(C(=O)NC3CC3)ccc2F)cc1` [GW810445], the “%Inh” value stood at 0%.

As for `COc1cccc(OC)c1C(=O)Nc1cccc(-c2nn3ccccc3c2-c2ccnc(Nc3cccc(F)c3)n2)c1` [GSK361065], the “%Inh” value is listed as 70%.

In the case of `Cn1cc(-c2cccc3c(N)c(C(N)=O)nnc23)cn1`, the “%Inh” value is reported as 53%.

For `CC(C)S(=O)(=O)N1CCN(Cc2ccc3c(c2)nc(NC(=O)c2ccsc2)n3C[C@H](O)c2ccccc2)CC1` [GW635815], the “%Inh” value was found to be 37%.

Regarding `Cc1ccc(CC(=O)N2CCc3cc(-c4cn(C)c5ncnc(N)c45)ccc32)cc1` [GSK2634758], the “%Inh” value is on record as 47%.

`CCn1c(-c2nonc2N)nc2cncc(Br)c21` [SB-738004]: the “%Inh” value is on record as 0%.

Consider `O=C(Nc1ccccc1)c1cccc(Oc2ccc3nccn3n2)c1`, for which the “%Inh” value stood at 28%.

`COC(=O)Nc1nc2cc(Oc3ccc(NC(=O)Nc4cc(C(F)(F)F)ccc4Cl)cc3)ccc2[nH]1.Cl` [GW697465]: the “%Inh” value is 53%.

On to `O=C1NCCc2[nH]c(-c3ccncc3)cc21`, for which the “%Inh” value was found to be 11%.

For `CNC(=O)c1ccccc1Nc1nc(Nc2cccc(CS(C)(=O)=O)c2)ncc1C.O=CO` [GSK1520489], the “%Inh” value is 96.8%.

Consider `O=C(Nc1cccc(Oc2ccc3nccn3n2)c1)Nc1cccc(C(F)(F)F)c1`, for which the “%Inh” value stood at 41%.

Regarding `COc1ccc(Nc2nccc(N3CCC(NC(=O)c4cccc(C#N)c4)C3)n2)cc1` (centres unmarked) [GSK1379730], the “%Inh” value came out at 22%.

As to `COc1cc2nccc(Nc3ccc(Oc4ccccc4)cc3)c2cc1OC.Cl` [GI261656], the “%Inh” value amounted to 0%.

On to `C[C@@H](Oc1cc(-n2cnc3ccc(-c4ccncc4)cc32)sc1C(N)=O)c1ccccc1Cl` [GSK483724], for which the “%Inh” value is 50%.

Regarding `CC(=O)Nc1ccc(-c2cc3ncnc(SCC(=O)O)c3s2)cc1`, the “%Inh” value came to 32%.

Regarding `NC(=O)c1ccc(-c2cc3ncnc(SCC(=O)O)c3s2)cc1`, the “%Inh” value is on record as 33%.

On to `COc1cc(Nc2nccc(N3CCC(NC(=O)c4cccc(C#N)c4)C3)n2)cc(OC)c1OC` (centres unmarked) [GSK1379751], for which the “%Inh” value was determined as 56%.

Turning to `Cn1ccc2ncnc(Oc3ccc(NC(=O)Nc4cc(C(C)(C)C)on4)c(Cl)c3)c21`, the “%Inh” value was determined as 15%.

As for `Cn1ccc2ncnc(Oc3ccc(NC(=O)Nc4cccc(C(F)(F)F)c4)c(F)c3)c21`, the “%Inh” value is on record as 65%.

Turning to `CC(=O)Nc1nc2cnc(Nc3cc(NC(=O)c4cccc(CC(C)(C)C#N)c4)ccc3C)nc2s1`, the “%Inh” value is reported as 0%.

Take `c1ccc(Oc2ccc(Nc3ccnc4ccc(-c5ccccn5)cc34)cc2)cc1` [GW407034]: the “%Inh” value is on record as 4%.

Consider `COC(=O)c1cccc(NC(=O)NC2CCN(c3ccnc(Nc4cc(OC)c(OC)c(OC)c4)n3)C2)c1` (centres unmarked) [GSK1379767], for which the “%Inh” value was 73%.

Regarding `Cc1cccc(-c2nc(Nc3ccncc3)c3sccc3n2)n1` [GW869641], the “%Inh” value turned out to be 30%.

Consider `CC(=O)c1c(-c2ccncc2)[nH]c(-c2ccncc2)c1C` [GW493036], for which the “%Inh” value is recorded as 5%.

On to `Cc1nnc(-c2ccc3occ(-c4ccc(S(C)=O)cc4)c3n2)o1` (centres unmarked), for which the “%Inh” value was 0%.

With `Cc1ccc2c(-c3ccnc(Nc4ccc(C(F)(F)F)cc4)n3)cnn2n1` [GW819776], the “%Inh” value was determined as 4%.

Turning to `Cn1ccc2ncnc(Oc3ccc(NC(=O)Nc4cncc(C(F)(F)F)c4)c(Cl)c3)c21`, the “%Inh” value is listed as 0%.

As for `Cl.Nc1n[nH]c2cc(-c3ccccn3)ccc12` [GSK2189892], the “%Inh” value was determined as 0%.

With `C[C@@H](Oc1cc(-n2cnc3cc(-c4cnn(C)c4)ccc32)sc1C(N)=O)c1ccccc1Cl` [GSK580432], the “%Inh” value is 100%.

Consider `CN1CCN(CCCNc2nccc(-c3c(-c4ccc(F)cc4)nn4cc(C(N)=O)ccc34)n2)CC1` [GW622475], for which the “%Inh” value was 10%.

With `O=C(Nc1n[nH]c2cc(-c3ccco3)ccc12)C1CC1` [SB-737447], the “%Inh” value was determined as 34%.

As to `NC(=O)Nc1sc(-c2ccc(F)cc2)cc1C(N)=O` [GW789449], the “%Inh” value worked out at 85%.
